Assay outcomes (PubChem BioAssay)
C diff HTS: blocks growth of Clostridium difficile; Clostridium difficile clinical isolate growth, OD600, 24 h; active compounds read low; growth activity, negative = inhibition, % at 16 µg/mL (by protocol); 0.25% of 86,000 active; AID 1259249;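 active = mean growth activity at or below -80% and every replicate also at or below -80%; inconclusive = mean at or below -80% but some replicate above -80%; inactive = mean growth activity above -80%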;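 also: 0% = DMSO wells and -100% = levofloxacin 16 µg/mL wells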
T cruzi growth-1: blocks T. cruzi growth in NIH3T3 culture. T. cruzi beta-gal in NIH3T3, GalScreen luminescence, 90 h. AID 624255. inhibition, % at 8.34 µM. 5.9% of 77,000 active;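 active = mean inhibition above about 93%, with at least 55% of replicates each passing it, limit read from the data, passing the limit was not always enough; inconclusive = only one of those two conditions holds; inactive = neither condition holds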
T cruzi growth-2: Trypanosoma cruzi proliferation inhibition. 72% of 5,600 active. AID 651739. inhibition, % at 8.35 µM. T. cruzi beta-gal in NIH3T3, GalScreen luminescence, 90 h. shares compounds with T cruzi growth-1;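 active = mean replicate inhibition above about 95% and at least 55% of replicates individually reaching it, limit read from the data; inconclusive = only one of the two criteria is met; inactive = neither criterion is met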
T cruzi growth-3: Trypanosoma cruzi proliferation inhibition; shares compounds with T cruzi growth-1; T. cruzi beta-gal in NIH3T3, GalScreen luminescence, 90 h; inhibition, % at 2.09 µM; 21% of 5,600 active; AID 651740;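 active = mean inhibition above about 95%, with at least 55% of replicates also reaching it, limit read from the data; inconclusive = meets just one of the two conditions; inactive = meets neither condition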;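 also: plate controls were neutral control median for no effect and positive control median for full effect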
NIH3T3 tox: cytotoxicity in mouse NIH/3T3 fibroblasts | cytotoxicity (signal decrease), % at 8.35 µM | shares compounds with T cruzi growth-1 | AID 651742 | 14% of 5,600 active | NIH/3T3 viability, CellTiter-Glo ATP luminescence, 90 h;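 active = mean signal decrease across replicates above about 35% based on untreated-well scatter, with enough replicates individually passing, limit read from the data; inconclusive = no rule stated though some were filed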;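 also: 0% = median of neutral control wells and 100% = median of positive control wells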
NIH3T3 tox 2: cytotoxicity in mouse NIH/3T3 fibroblasts. shares compounds with T cruzi growth-1. NIH/3T3 viability, CellTiter-Glo ATP luminescence, 90 h. inhibition, % at 24.9 µM. 56% of 5,600 active. AID 651744;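 active = mean loss of cell viability signal at or above a set limit, and enough replicates individually reaching it; inconclusive = meets only the mean limit or only the replicate share; inactive = meets neither condition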;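 also: 0% = median of neutral control wells and 100% = median of positive control wells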
* hit, by the source's call; ? = inconclusive; / = no result shown. The full list was thinned out, with hits kept by preference.

SMILES	C diff HTS	T cruzi growth-1	T cruzi growth-2	T cruzi growth-3	NIH3T3 tox	NIH3T3 tox 2
N#C[C@H]1[C@@H](c2ccc(C#CC3CCCC3)cc2)[C@H](CO)N1C(=O)c1cccc(F)c1	56.5	/	/	/	/	/
C[C@@H]1CCCCO[C@H](CN(C)C(=O)NC2CCCCC2)[C@H](C)CN([C@@H](C)CO)C(=O)c2cc(NS(=O)(=O)c3ccccc3)ccc2O1	-2.4	102.1*	104.2*	42.6	-2.9	-5.8
C[C@@H]1CN([C@H](C)CO)C(=O)Cc2cc(NC(=O)Cc3cn(C)c4ccccc34)ccc2O[C@H]1CN(C)Cc1ccc(-c2ccccc2)cc1	2.4	83.4	/	/	/	/
Cc1ccc(S(=O)(=O)N(C)C[C@@H]2OCCCC[C@@H](C)Oc3ccc(NC(=O)Cc4ccccc4)cc3C(=O)N([C@@H](C)CO)C[C@@H]2C)cc1	/	72.7	/	/	/	/
C/C=C/c1cnc2c(c1)C(=O)N([C@H](C)CO)C[C@@H](C)[C@H](CN(C)C(=O)Nc1ccccc1F)O2	-0.9	3.6	/	/	/	/
Cc1ccccc1S(=O)(=O)N(C)C[C@H]1OCc2ccccc2-c2ccccc2C(=O)N([C@H](C)CO)C[C@@H]1C	12.4	?	95.0*	31.1	-6.4	2.2
C[C@H](CO)N1C[C@H](C)[C@H](CN(C)Cc2ccc(Oc3ccccc3)cc2)Oc2c(NC(=O)Nc3ccc4c(c3)OCO4)cccc2C1=O	-1.9	87.8	/	/	/	/
C[C@@H]1CCCCO[C@H](CN(C)Cc2ccccc2)[C@@H](C)CN([C@@H](C)CO)C(=O)c2cc(NS(=O)(=O)c3ccccc3)ccc2O1	/	-68.0	/	/	/	/
C[C@@H]1CN([C@H](C)CO)C(=O)c2cc(NC(=O)Nc3ccc(F)cc3)ccc2O[C@@H](C)CCCCO[C@H]1CN(C)C(=O)Nc1ccccc1	/	48.3	/	/	/	/
CO[C@@H]1CN(C)C(=O)c2ccc(NC(=O)C3CCOCC3)cc2OC[C@@H](C)N(Cc2cccnc2)C[C@@H]1C	-2.2	/	/	/	/	/
CCCNC(=O)N1CC2(CCN(C(=O)C3CC3)CC2)c2c([nH]c3cc(OC)ccc23)[C@@H]1CO	3.4	/	/	/	/	/
C[C@@H]1CN([C@@H](C)CO)C(=O)c2cc(NC(=O)Nc3ccc(F)cc3)ccc2O[C@@H](C)CCCCO[C@H]1CN(C)Cc1ccc(Cl)c(Cl)c1	/	103.2*	93.7	110.2*	44.1*	15.3
CCC(=O)N1[C@H](CO)[C@@H]2c3ccccc3N(C(=O)Nc3cccc(Cl)c3)C[C@@H]21	5.0	1.6	/	/	/	/
Cc1ccccc1S(=O)(=O)N1CC[C@@H]2[C@H](CO)Nc3ccc(-c4cccc(F)c4)cc3[C@@H]21	1.1	104.5*	?	108.6*	27.0	104.1*
C[C@H]1CN([C@@H](C)CO)S(=O)(=O)c2ccc(C#Cc3cccc(F)c3)cc2O[C@H]1CN(C)C	5.1	-26.0	/	/	/	/
CO[C@H]1CN(C)C(=O)c2ccc(NC(=O)C3CCCCC3)cc2OC[C@H](C)N(Cc2cccnc2)C[C@@H]1C	1.7	/	/	/	/	/
CC(C)NC(=O)Nc1ccc2c(c1)CC(=O)N([C@H](C)CO)C[C@@H](C)[C@H](CN(C)Cc1ccc(Cl)c(Cl)c1)O2	12.5	/	/	/	/	/
COc1cccc(S(=O)(=O)N(C)C[C@H]2Oc3cc(C#CCN(C)C)ccc3S(=O)(=O)N([C@@H](C)CO)C[C@@H]2C)c1	-4.7	108.2*	113.5*	66.9	-1.6	5.3
Cc1ccc(S(=O)(=O)N(C)C[C@H]2OCCCC[C@H](C)Oc3ccc(NC(=O)Cc4ccccc4)cc3C(=O)N([C@H](C)CO)C[C@H]2C)cc1	/	55.1	/	/	/	/
CC(C)NC(=O)N(C)C[C@@H]1Oc2ccc(NS(=O)(=O)c3cn(C)cn3)cc2C(=O)N([C@H](C)CO)C[C@H]1C	-0.8	-59.5	/	/	/	/
COc1cccc(S(=O)(=O)N(C)C[C@@H]2Oc3cc(C#CCC(C)C)ccc3S(=O)(=O)N([C@H](C)CO)C[C@@H]2C)c1	35.7	68.0	/	/	/	/
CC(C)CC#Cc1ccc2c(c1)O[C@@H](CN(C)C(=O)Cc1ccccc1)[C@H](C)CN([C@@H](C)CO)S2(=O)=O	-7.8	129.3*	97.1*	103.0*	12.6	104.3*
COc1cccc(S(=O)(=O)N2CCCCN3[C@H](C2)[C@H](c2ccc(C#CC4CC4)cc2)[C@@H]3CO)c1	33.9	71.6	/	/	/	/
C[C@@H]1CN([C@@H](C)CO)C(=O)c2cccc(NC(=O)NC3CCCCC3)c2O[C@@H]1CN(C)Cc1ccccc1	-3.2	-96.7	/	/	/	/
O=C(C[C@H]1CC[C@H](NS(=O)(=O)c2ccc(F)cc2)[C@@H](CO)O1)NC1CCC1	4.8	-21.4	/	/	/	/
SMILES	C diff HTS	T cruzi growth-1	T cruzi growth-2	T cruzi growth-3	NIH3T3 tox	NIH3T3 tox 2
Cc1ccccc1S(=O)(=O)N1CC[C@@H]2[C@H](CO)Nc3ccc(-c4ccccc4)cc3[C@@H]21	16.7	106.9*	102.0*	?	12.5	103.9*
N#C[C@@H]1[C@H](c2ccc(C3=CCCC3)cc2)[C@@H](CO)N1C(=O)Cc1ccncc1	0.5	52.6	/	/	/	/
O=C(C[C@@H]1CC[C@H]2[C@@H](COC[C@H](O)CN2Cc2ccc3c(c2)OCO3)O1)Nc1ccc(-c2ccccc2)cc1	84.4	?	102.9*	78.0	-14.9	91.7*
N#C[C@H]1[C@@H](c2ccc(C#CC3(O)CCCC3)cc2)[C@H](CO)N1C(=O)C1CC1	13.8	99.7*	104.0*	94.5	8.1	56.0*
C[C@H]1CN([C@@H](C)CO)C(=O)Cc2cc(NS(=O)(=O)c3ccc(Cl)cc3)ccc2O[C@H]1CN(C)Cc1ccccc1	-0.8	87.3	/	/	/	/
C[C@@H]1CN([C@H](C)CO)C(=O)c2cc(NS(=O)(=O)c3ccc(Cl)cc3)ccc2O[C@@H](C)CCCCO[C@@H]1CN(C)Cc1ccncc1	-6.1	7.4	/	/	/	/
C[C@H]1CN([C@@H](C)CO)C(=O)c2cc(NC(=O)C3CC3)ccc2O[C@@H]1CN(C)Cc1ccc(C(=O)Nc2ccccc2N)cc1	1.6	62.0	/	/	/	/
Cc1cccc(S(=O)(=O)N2CC[C@@H]3[C@H]2c2cc(-c4ccccc4F)ccc2N[C@@H]3CO)c1	4.7	14.6	/	/	/	/
CO[C@H]1CN(C)C(=O)c2cc(NC(=O)Nc3cccc(Cl)c3)ccc2OC[C@@H](C)NC[C@@H]1C	/	-31.6	/	/	/	/
C[C@@H]1CCCCO[C@@H](CN(C)C(=O)Nc2ccc(F)cc2)[C@@H](C)CN([C@@H](C)CO)C(=O)c2cc(NC(=O)Nc3ccccc3)ccc2O1	3.6	79.4	/	/	/	/
CCS(=O)(=O)N1CCCCN2[C@H](CO)[C@H](c3ccc(-c4ccccc4F)cc3)[C@@H]2C1	-5.9	95.8*	79.8	21.5	18.1	4.8
COc1ccc(C#Cc2ccc([C@H]3[C@H]4CN(C(=O)Nc5ccccc5F)CCCCN4[C@H]3CO)cc2)cc1	-8.4	120.3*	106.1*	60.3	29.2	32.8*
C[C@@H]1CN([C@@H](C)CO)S(=O)(=O)c2ccc(C#Cc3cccc(F)c3)cc2O[C@@H]1CN(C)S(=O)(=O)c1ccccc1F	11.5	105.6*	101.6*	110.5*	34.5*	28.2
Cc1noc(C)c1NC(=O)N[C@@H]1CC[C@@H](CCNC(=O)C2CCCC2)O[C@H]1CO	-0.3	/	/	/	/	/
O=C(C[C@H]1C[C@@H]2c3cc(NS(=O)(=O)c4ccc(F)cc4)ccc3O[C@@H]2[C@H](CO)O1)NCc1ccc(-c2ccccc2)cc1	-1.5	93.3	/	/	/	/
